Screening results from PubChem.
LDHA inh = inhibitors of human lactate dehydrogenase A; P00338; purified LDHA, NADH/diaphorase-resazurin fluorescence; stronger effect = lower value; activity change, % (values are at about 110 or 230 µM); 480,000 compounds, 0.15% hits; in the data active = activity change below about -30%; inconclusive = mostly about -25% to -30%
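Enzyme activity of human lactate dehydrogenase 5 (2 nM; 0.06 mM NADH, 0.2 mM pyruvate, 5 min, RT) is measured via a resazurin/diaphorase fluorescence readout of residual NADH.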
ClpP mod = qHTS Assay for Activators of ClpP. ATP-dependent Clp protease proteolytic subunit (Bacillus subtilis (strain 168)), P80244. 340,000 compounds, 1.9% hits. Potency, µM (titrated, usually from 57.5 µM). purified B. subtilis ClpP, FRET peptide cleavage, 20 min. AID 651965, 2013; active = well fitted falling curve with a large enough effect; inconclusive = small, poorly fitted or top-dose-only effect; inactive = no such curve, though single readings can be large or run the other way; note: the source files actives as falling curves though it sought activators and does not explain the sign; nearly all actives have a fitted effect of over 65% in size
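FRET quenching reversal measured ClpP activation: 10 microg/mL B. subtilis ClpP at pH 8 with the FRET-FV decapeptide, read at 430 nm after 320 nm excitation. The 20-min minus 0-min signal was scaled between DMSO/no-enzyme wells and ADEP (5.8 microM final).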
KCNH2 WT inh = blocks the wildtype human KCNH2 potassium channel; activity change, % at 1.84 µM; AID 720551; U2OS, BacMam KCNH2, thallium flux FluxOr; stronger effect = lower value; 340,000 compounds, 0.37% hits;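 active = maximum activity change below -70%; inconclusive = maximum activity change between -70% and -50%; inactive = maximum activity change above -50%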
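U2OS cells were transduced with wild-type KCNH2 virus (2.03 x 10^8 / mL) for 4 h at room temperature, then cultured overnight at 37 C. Thallium flux was read with FluxOr dye. Rate constants were normalized to DMSO controls.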
BCR signal inh = blocks chronic active B-cell receptor signaling; 340,000 compounds, 0.05% hits; Potency, µM (series often up to 46.1 µM), hits mostly inhibitors; ABC-DLBCL IkBa-CBG/CBR reporter, luminescence ratio, 4 h; active = well fitted inhibition curve with a large enough effect in the signal ratio, with a control signal flat, not every such curve was filed as active; inconclusive = small, poorly fitted or top-dose-only effect, or effect the other way, or a change in a side signal; the % refers to the signal ratio
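Compounds up to 46 uM were incubated four hours with TMD8 cells whose green CBG68 luciferase is fused to IkappaBalpha; red CBR luminescence normalised the signal, and concentration-effect curves were fitted to fusion, red and ratio data.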
KCNH2 3.1 block = inhibitors of human KCNH2 3.1 potassium channel isoform; activity change, % (tested at about 1.8 µM); 340,000 compounds, 0.95% hits; U2OS KCNH2 3.1, thallium flux FluxOr; stronger effect = lower value;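 active = maximum activity change below -70%; inconclusive = maximum activity change from -70% to -50%; inactive = maximum activity change above -50%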;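 note: thallium influx rate constant from kinetic fluorescence after stimulation buffer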
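Thallium flux read-out: FluxOr dye with Red40 quencher in HBSS/HEPES, 45 min at RT. Rate constants from kinetic reads were normalized to positive and negative DMSO controls. Cells: U2OS virally expressing the 3.1 isoform.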
ALOX12 inh = ALOX12 (human) lipoxygenase inhibition; purified 12hLO, xylenol orange hydroperoxide absorbance; Potency, µM (highest dose often 108 µM), hits mostly inhibitors; 580,000 compounds, 1.1% hits; active = well fitted inhibition curve with a large enough effect; inconclusive = small, poorly fitted or top-dose-only effect, or another doubt; inactive = no such curve, though single readings can be large or run the other way
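Purified human 12hLO at 150 nM in 25 mM Hepes, 0.01% Triton X-100, pH 7.0, preincubated 15 min at room temperature with compound. Reaction started with 40 uM arachidonic acid, 30 min at room temperature. Hydroperoxide measured by Fe-xylenol orange, 573/405 nm absorbance ratio.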
A number is an active result; 0 = inactive; ? = inconclusive; - = not tested or not shown; ! = not active in a repeat; [ ] = dose if it differs, or a comment. An excerpt weighted towards active compounds, which were near 3% of everything screened.

SMILES	LDHA inh	ClpP mod	KCNH2 WT inh	BCR signal inh	KCNH2 3.1 block	ALOX12 inh
CCOc1ccccc1N1C(=O)CC(=O)NC1=O	-30	0	0	0	0	0
Fc1ccccc1CNCCc1ccc2c(c1)OCO2	0	0	0	0	0	?
Cc1cccc(-n2c(O)c(C)c(=O)[nH]c2=S)c1	0	0	0	?	0	45µM
O=C(Nc1ccc2ccccc2c1)c1nn(C23CC4CC(CC(C4)C2)C3)cc1Br	0	20µM	0	0	0	0
COc1ccc(NC(=O)NC[C@H]2C[C@@H]3CCN2C[C@@H]3c2cc(-c3ccccc3Br)nc(C)n2)cc1	-	-	-	-	-	35µM
Cc1nc(-c2ccccc2)cc([C@H]2CN3CC[C@H]2C[C@@H]3CNC(=O)NC(C)C)n1	-	-	-	-	-	25µM
Cc1ccc(C(=O)NC[C@H]2C[C@@H]3CCN2C[C@@H]3c2cc(-c3ccccc3Br)nc(C)n2)cc1	-	-	-	-	-	0
CCCCN1C(=N)C(CC)(CC)C(=O)NC1=O	0	0	0	0	0	0
CCC1(CC)C(=N)N(C)C(=O)NC1=O	0	16µM	0	0	0	0
C=CCN1C(=O)/C(=C/c2cccs2)C(=O)NC1=S	?	0	0	0	0	45µM
FC(F)(F)c1ccc(CNCCc2ccc3c(c2)OCO3)cc1	0	0	0	0	0	1.8µM
COc1ccc(C=C2C(=O)N(C)C(=O)N(C)C2=O)cc1COc1ccc(NC(C)=O)cc1	0	-	0	?	0	0
COc1ccc(N2C(=O)/C(=C/C=C/c3ccccc3[N+](=O)[O-])C(=O)NC2=S)cc1	0	-	0	0	0	11µM
CS(=O)(=O)NC[C@H]1C[C@@H]2CCN1C[C@@H]2CN1C[C@@H]2C[C@H](C1)c1cccc(=O)n1C2	-	-	-	-	-	0
O=Cc1cccc2ccccc12	0	-	-	-	-	0
Cc1oc2cc(OCC(=O)N3CCN(C)CC3)ccc2c(=O)c1Oc1ccccc1	0	-	-	-	-	0
C[CH2][Hg][S]c1ccccc1C(=O)O	0	0	0	-	0	5.6µM
O=C1NC(=S)N(c2ccccc2)C(=O)/C1=C/c1ccco1	0	-	0	0	0	?
COc1cc(/C=C/[N+](=O)[O-])ccc1O	0	0	0	21µM	?	0
CC(C(=O)NCc1cccs1)N1CC=C(c2ccccc2)CC1 (stereo not given)	0	-	-	-	-	?
CCN1/C(=C\C=C\C2=[N+](CC)c3ccccc3C2(C)C)C(C)(C)c2ccccc21	0	0	-208	?	?	-
O=C(CCl)NCNC(=O)CCl	0	-	-	-	-	?
c1ccc2c(CN3CCN(C4CCCCC4)CC3)c[nH]c2c1	0	0	0	0	0	0
COc1cc(CN2CCN(C(=O)COc3ccc4ccccc4c3)CC2)cc(OC)c1O	0	-	-	-	-	1.6µM
CN1C(=O)C(=Cc2ccc(OCC(=O)Nc3ccccc3)cc2)C(=O)N(C)C1=O	0	16µM	0	?	0	-
SMILES	LDHA inh	ClpP mod	KCNH2 WT inh	BCR signal inh	KCNH2 3.1 block	ALOX12 inh
COc1cccc(N2CC3CCC(C2)N3CC(F)(F)F)n1	-	-	-	-	-	0[6.33 µM]
COc1ccc(N2C(=O)/C(=C/c3cccs3)C(=O)NC2=S)cc1	0	-	0	?	0	28µM
COc1ccc(N2C(=O)NC(=O)/C(=C\c3ccc([N+](=O)[O-])s3)C2=O)cc1	0	-	0	0	0	45µM
CCOc1ccccc1CNCCc1c[nH]c2ccccc12	0	-	-	-	-	?
Cc1nc2ccccc2c(=O)n1-c1cccc(O)c1	0	0	0	?	0	0
Clc1cccc(CNCCc2ccc3c(c2)OCO3)c1	0	-	0	0	0	?
OC(COCc1ccc(Cl)cc1)CN1CC=C(c2ccccc2)CC1 (stereo not given)	0	0	?	?	-112	?
CC1c2cccn2-c2ccccc2CN1C(=O)Nc1ccc(F)cc1F (stereo not given)	0	-	-	-	-	0
O=C1NC(=O)N(c2ccccc2)C(=O)/C1=C/c1coc2ccc(O)cc2c1=O	0	0	0	?	0	45µM
CCOc1cccc(N2C(=O)/C(=C/c3ccco3)C(=O)NC2=S)c1	0	0	0	0	0	11µM
CC(C)(C)c1cc(NCCCn2ccnc2)n2ncc(-c3ccc(Cl)cc3)c2n1	0	14µM	0	?	?	0
COc1cccc(N2C(=O)/C(=C/c3ccc(C)o3)C(=O)NC2=S)c1	0	0	0	0	0	10µM
COc1ccc(CN2CCN(C(=O)COc3ccc4ccccc4c3)CC2)cc1OC	0	-	-	-	-	?
COc1ccc(CCNCc2ccccc2C)cc1	0	-	-	-	-	0
CC1CCN(C[C@H]2CN3CC[C@H]2C[C@@H]3CNC(=O)c2ccc3c(c2)OCO3)CC1	-	-	-	-	-	0
COC(=O)C1=C(c2ccc(C(C)=O)cc2)C[C@@H]2CC[C@H]1N2C(=O)N1CCC(C)CC1	0	0	0	?	0	0
O=c1[nH]c(=S)[nH]c(O)c1CN1CCCCC1	0	0	0	0	0	0
COc1cc2c(cc1Oc1ccccc1)NC(=O)C21CCN(c2ncc(F)cn2)CC1	-	-	-	-	-	0
O=C(CN1CC=C(c2ccccc2)CC1)N(C1CCCC1)C1CCS(=O)(=O)C1 (stereo not given)	0	-	-	-	-	?
CCOC(=O)c1ccc(N2C(=O)CC(N3CC=C(c4ccc(F)cc4)CC3)C2=O)cc1 (stereo not given)	0	0	0	0	0	?
COC(=O)C1=C(c2ccc(C(C)=O)cc2)C[C@@H]2CC[C@H]1N2C(=O)N1CCC(O)(c2ccc(Cl)cc2)CC1	0	0	-115	0	-88	0
Clc1ccc(CNCCc2ccc3c(c2)OCO3)cc1	0	-	0	0	0	4.5µM
Oc1cccc(Nc2nc(-c3ccccc3)nc3ccccc23)c1	0	0	0	?	0	40µM!
Cc1ccsc1C(=O)C1CCCN(Cc2ccc(-n3cccn3)cc2)C1 (stereo not given)	0	0	0	0	-72	0
COc1ccc(N2C(=O)/C(=C/c3ccc(N(C)C)o3)C(=O)NC2=S)cc1	0	0	0	0	0	?
SMILES	LDHA inh	ClpP mod	KCNH2 WT inh	BCR signal inh	KCNH2 3.1 block	ALOX12 inh
O=C1NC(=O)N(c2ccccc2)C(=O)/C1=C\c1ccccc1[N+](=O)[O-]	-35	0	0	?	0	?
c1ccc2c(CN3CCCCCCC3)c[nH]c2c1	0	28µM	0	?	0	?
Cc1ccc(/C=C2\C(=O)NC(=S)N(c3ccc(F)cc3)C2=O)o1	0	0	0	0	0	?
CCOc1ccc(N2C(=O)CC(=O)NC2=O)cc1	0	0	0	0	0	?
C#C[C@H]1CN2CC[C@H]1C[C@@H]2CNCc1ccc(C(F)(F)F)cc1	-	-	-	-	-	0
Cc1cccc2c1=NC(=O)/C(=C/c1c(O)[nH]c(=O)[nH]c1=O)C=2	0	13µM	0	0	0	0
NC(=O)c1ccc(OCCC(O)N2CC=C(c3ccc(F)cc3)CC2)cc1 (stereo not given)	0	0	0	0	-73	0
